Screening data from PubChem.
Most compounds without a hit are left out; they make up all but 3.5% or so of the library.
GPR151 activ – activators of human GPR151, primary screen, cell-based, PathHunter beta-arrestin, luminescence; G-protein coupled receptor 151 (Homo sapiens), Q8TDV0; PathHunter beta-arrestin GPR151 cells; activation, % at 11.2 µM; 650,000 tested, 1% active; AID 1508602, 2020; in the data active means activation above about 4.9%
TEAD-YAP inh – TEAD-YAP interaction inhibition, primary screen, TEAD-YAP interaction inhibitor project, luminescence, HEK-TIYL cells; TEAD-Gal4/YAP UAS-luciferase luminescence; inhibition, % at 9.12 µM; 640,000 tested, 1.4% active; in the data active means inhibition above about 32%
MITF primary – MITF inhibitors, primary screen, biochemical, AlphaScreen, human; inhibition, % at 2.6 µM; AlphaScreen MITF homodimerization, bead proximity signal; 650,000 tested, 0.91% active; Microphthalmia-associated transcription factor (Homo sapiens), O75030; in the data active means inhibition above about 50%
Target sequence (O75030 whole entry, looked up): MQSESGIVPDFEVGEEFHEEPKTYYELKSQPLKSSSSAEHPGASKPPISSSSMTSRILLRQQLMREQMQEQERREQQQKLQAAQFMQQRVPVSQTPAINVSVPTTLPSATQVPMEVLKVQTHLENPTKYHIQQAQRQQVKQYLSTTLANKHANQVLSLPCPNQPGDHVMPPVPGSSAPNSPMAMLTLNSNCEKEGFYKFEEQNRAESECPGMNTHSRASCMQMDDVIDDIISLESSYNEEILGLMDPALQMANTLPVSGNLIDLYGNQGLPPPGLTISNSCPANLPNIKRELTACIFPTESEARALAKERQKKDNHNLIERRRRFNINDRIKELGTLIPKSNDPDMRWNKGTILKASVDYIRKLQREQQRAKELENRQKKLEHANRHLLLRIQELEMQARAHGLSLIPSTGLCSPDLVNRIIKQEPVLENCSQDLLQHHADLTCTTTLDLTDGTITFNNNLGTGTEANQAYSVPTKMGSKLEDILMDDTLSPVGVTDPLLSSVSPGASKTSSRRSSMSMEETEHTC
FBW7 act – FBW7 E3 ligase activators, primary screen, biochemical, AlphaScreen, human; F-box/WD repeat-containing protein 7 (Homo sapiens), Q969H0; AlphaScreen FBW7–phospho-cyclin E peptide binding, activator screen; normalized activity (activation), % at 26.1 µM; 650,000 tested, 0.13% active; in the data active means normalized activity above about 1.9%;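 further: purified mutant Fbw7 with reduced substrate affinity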
A number is an active result.

Results for CC(=O)N(/C=C1\Sc2ccccc2C1=O)c1ccc(C)cc1 ?
GPR151 activ: inactive; TEAD-YAP inh: 70; MITF primary: inactive; FBW7 act: inactive

What do the screens show for `O=C(CSc1ccc([N+](=O)[O-])cn1)Nc1ccc(Oc2ccccc2)cc1`?
GPR151 activ: inactive; TEAD-YAP inh: inactive; MITF primary: inactive; FBW7 act: inactive

How did Cc1cc2c(c(SCc3ccccc3Cl)n1)C(=O)OC2 do in these assays?
GPR151 activ: inactive; TEAD-YAP inh: inactive; MITF primary: inactive; FBW7 act: inactive

How did COc1ccccc1C(=O)N/N=C/c1ccc([N+](=O)[O-])s1 do in these assays?
GPR151 activ: inactive; TEAD-YAP inh: 48.6; MITF primary: inactive; FBW7 act: inactive

How did Cc1cc2c(s1)c1cnn(CC(=O)NC3CC3)c(=O)c1n2C do in these assays?
GPR151 activ: inactive; TEAD-YAP inh: inactive; MITF primary: inactive; FBW7 act: inactive

How did Cc1cccc(CN2CCN3C(=O)[C@H]([C@@H](C)O)NC(=O)[C@H]3C2)c1 do in these assays?
GPR151 activ: inactive; TEAD-YAP inh: inactive; MITF primary: inactive; FBW7 act: inactive

How did CC(C)(C)c1ccc(-c2ccc(OCCN3CCCC3=O)nc2)cc1 do in these assays?
GPR151 activ: inactive; TEAD-YAP inh: 52; MITF primary: inactive; FBW7 act: inactive

How did CC(C)N(CCNc1nc(-c2cccc(N)c2)nc2c1ncn2C(C)C)C(C)C do in these assays?
GPR151 activ: inactive; TEAD-YAP inh: 53; MITF primary: inactive; FBW7 act: inactive

What do the screens show for `Fc1cc(-c2nc(Nc3ccc(CN4CCCCC4)cc3)ncc2F)cc(N2CCOCC2)c1`?
GPR151 activ: inactive; TEAD-YAP inh: 92; MITF primary: inactive; FBW7 act: inactive

How did Cc1csnc1NC(=O)c1c(N)nc2c(c1C(F)(F)F)OC1=C(CCC1)O2 do in these assays?
GPR151 activ: inactive; TEAD-YAP inh: 96.2; MITF primary: inactive; FBW7 act: inactive

How did CCN(CC)c1ccc2cc(-c3ccccn3)c(=O)oc2c1 do in these assays?
GPR151 activ: inactive; TEAD-YAP inh: 93; MITF primary: inactive; FBW7 act: 2.7

Results for O=C(Nc1cccc(Cl)c1)c1ccc(CN2CCc3ccccc3C2)cc1 ?
GPR151 activ: inactive; TEAD-YAP inh: 40; MITF primary: inactive; FBW7 act: inactive

What do the screens show for `O=C(NCCNC(=O)c1ccn[nH]1)c1ccn[nH]1`?
GPR151 activ: inactive; TEAD-YAP inh: inactive; MITF primary: inactive; FBW7 act: inactive

How did Cc1cc(C)nc(N/N=C/c2sc(N3CCOCC3)nc2-c2ccccc2)n1 do in these assays?
GPR151 activ: inactive; TEAD-YAP inh: 46; MITF primary: inactive; FBW7 act: inactive

How did CC(C)(C)OC(=O)N/N=C/c1ccc(Br)cc1 do in these assays?
GPR151 activ: inactive; TEAD-YAP inh: inactive; MITF primary: inactive; FBW7 act: inactive

How did c1ccc(CNc2nc(Nc3cccnc3)nc3nc[nH]c23)cc1 do in these assays?
GPR151 activ: inactive; TEAD-YAP inh: inactive; MITF primary: inactive; FBW7 act: inactive

Results for CCn1cc(/C=C/C(=O)c2ccc(O)cc2)c(C)n1 ?
GPR151 activ: inactive; TEAD-YAP inh: 86.1; MITF primary: inactive; FBW7 act: inactive

How did CCC(=O)Nc1ccc(-c2nc3ccccc3s2)cc1 do in these assays?
GPR151 activ: inactive; TEAD-YAP inh: 84.5; MITF primary: inactive; FBW7 act: inactive

Results for COc1cc(C(=O)/C=C/c2cccc(F)c2)ccc1O ?
GPR151 activ: inactive; TEAD-YAP inh: 56; MITF primary: inactive; FBW7 act: inactive

What do the screens show for `COc1ccccc1C(=O)NNC(=O)c1ccccn1`?
GPR151 activ: inactive; TEAD-YAP inh: 41; MITF primary: inactive; FBW7 act: inactive

What do the screens show for `COCC(=O)NC(C)c1nc(-c2ccncc2)n[nH]1` (stereo unspecified)?
GPR151 activ: inactive; TEAD-YAP inh: inactive; MITF primary: inactive; FBW7 act: inactive

How did O=[N+]([O-])c1ccccc1OCCOCCOc1ccccc1[N+](=O)[O-] do in these assays?
GPR151 activ: inactive; TEAD-YAP inh: inactive; MITF primary: inactive; FBW7 act: inactive

Results for Clc1ccc(OCc2cn3ccccc3n2)cc1 ?
GPR151 activ: inactive; TEAD-YAP inh: inactive; MITF primary: inactive; FBW7 act: inactive

What do the screens show for `O=C(N/N=C\c1cccc([N+](=O)[O-])c1O)c1cnccn1`?
GPR151 activ: inactive; TEAD-YAP inh: inactive; MITF primary: 77; FBW7 act: inactive

What do the screens show for `CCOC(=O)CNc1ncnc2scc(-c3ccccc3)c12`?
GPR151 activ: inactive; TEAD-YAP inh: 35; MITF primary: inactive; FBW7 act: inactive

How did Cc1c(C(=O)Nc2nc3ccccc3s2)sc2ncn(CC(=O)N3CC(C)CC(C)C3)c(=O)c12 (stereo unspecified) do in these assays?
GPR151 activ: inactive; TEAD-YAP inh: inactive; MITF primary: inactive; FBW7 act: inactive

How did CC(C)c1ccc(C(=O)Nc2ccccc2C(N)=O)cc1 do in these assays?
GPR151 activ: inactive; TEAD-YAP inh: 32.6; MITF primary: inactive; FBW7 act: inactive

What do the screens show for `COC(=O)/C(N=Nc1ccc(Br)cc1)=C(\C)O`?
GPR151 activ: inactive; TEAD-YAP inh: inactive; MITF primary: inactive; FBW7 act: inactive

How did O=C(Nc1nccs1)c1cccc2ccccc12 do in these assays?
GPR151 activ: inactive; TEAD-YAP inh: inactive; MITF primary: inactive; FBW7 act: inactive

What do the screens show for `COc1ccc(/C=C/C(=O)Nc2nc(-c3ccc(F)cc3)cs2)cc1OC`?
GPR151 activ: inactive; TEAD-YAP inh: 57; MITF primary: inactive; FBW7 act: inactive

How did Cc1ccc(-c2nnc(Nc3ccccc3)c3ccccc23)cc1S(=O)(=O)N1CCOCC1 do in these assays?
GPR151 activ: inactive; TEAD-YAP inh: inactive; MITF primary: inactive; FBW7 act: inactive

What do the screens show for `COc1ccc(OC)c(C2=NOC(C(=O)NCc3ccccc3)C2)c1` (stereo unspecified)?
GPR151 activ: inactive; TEAD-YAP inh: inactive; MITF primary: inactive; FBW7 act: inactive

How did CC(C(=O)N/N=C/c1cc([N+](=O)[O-])ccc1O)n1nnc2ccccc21 (stereo unspecified) do in these assays?
GPR151 activ: inactive; TEAD-YAP inh: inactive; MITF primary: 86.2; FBW7 act: inactive

How did Cc1c(Cl)cccc1S(=O)(=O)N1CCC(n2nnc3ccccc32)CC1 do in these assays?
GPR151 activ: inactive; TEAD-YAP inh: inactive; MITF primary: inactive; FBW7 act: inactive

How did CC(C)CN1CCNC(=O)C1CC(=O)NCCN1CCCc2ccccc21 (stereo unspecified) do in these assays?
GPR151 activ: inactive; TEAD-YAP inh: inactive; MITF primary: inactive; FBW7 act: inactive

What do the screens show for `OCC1CCCN1c1nc(NCc2cccnc2)c2ncn(-c3ccccc3)c2n1` (stereo unspecified)?
GPR151 activ: inactive; TEAD-YAP inh: 44.2; MITF primary: inactive; FBW7 act: inactive

What do the screens show for `CC(=O)CSc1nc(C2CC2)cc(C(F)(F)F)c1C#N`?
GPR151 activ: inactive; TEAD-YAP inh: inactive; MITF primary: inactive; FBW7 act: 2.7

What do the screens show for `Cc1ccccc1C(=O)NC(C)c1nnc2n1CCN(Cc1ccccc1F)CC2` (stereo unspecified)?
GPR151 activ: inactive; TEAD-YAP inh: inactive; MITF primary: inactive; FBW7 act: inactive
